Experimental data published in PubChem BioAssay (NCI).
About 79,000 compounds went through this panel and 15% of them were active in at least one assay; those are over-represented in the sample as a whole. Calls of active or inactive are those of the source. Cut-off read from the data, not from the text of the source: active = growth inhibition above about 70%; inactive = the rest.

Key:
[1] = NCI Yeast Anticancer Drug Screen. Data for the rad52 strain (AID 147);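 note: 0% = growth of vehicle-treated control cultures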; conditions: S. cerevisiae rad52 mutant growth inhibition, stronger effect = higher value
Procedure, shortened: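 DNA repair-defective yeast; compound exposure; growth scored against vehicle controls.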

[2] = NCI Yeast Anticancer Drug Screen. Data for the wt1 strain (AID 149);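 note: 0% = growth of vehicle-treated wt1 cultures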; conditions: S. cerevisiae wt1 strain (SPY 50644) growth inhibition, stronger effect = higher value
Procedure, shortened: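 Compounds are added to wt1 yeast cultures. Growth is then measured. Inhibition is expressed relative to vehicle-treated controls.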

[3] = NCI Yeast Anticancer Drug Screen. Data for the rad50EPP+ strain (AID 151);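 note: 0% = growth of vehicle-treated control cultures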; conditions: S. cerevisiae rad50 mutant strain, stronger effect = higher value
Procedure, shortened: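 rad50EPP+ yeast treated with test compounds. Readout: growth vs vehicle control.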

[4] = NCI Yeast Anticancer Drug Screen. Data for the mgt1 strain (AID 153); conditions: S. cerevisiae mgt1 mutant growth inhibition, stronger effect = higher value
Procedure, shortened: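 Growth inhibition relative to vehicle controls was scored for the mgt1 yeast strain after compound exposure.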

[5] = NCI Yeast Anticancer Drug Screen. Data for the rad50 strain (AID 155);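 note: 0% = growth of vehicle-only cultures of the same strain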; conditions: S. cerevisiae rad50 strain growth inhibition, stronger effect = higher value
Procedure, shortened: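 Inhibition values express reduced yeast growth in compound-treated cultures relative to vehicle-treated controls.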

[6] = NCI Yeast Anticancer Drug Screen. Data for the mec2-1 strain (AID 157); conditions: S. cerevisiae mec2-1 strain, stronger effect = higher value
Procedure, shortened: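 Growth inhibition is read against vehicle-treated controls after compound exposure of the mec2-1 yeast strain, which is defective in DNA damage repair or cell cycle control.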

[7] = NCI Yeast Anticancer Drug Screen. Data for the rad14 strain (AID 159);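 note: 0% = growth of vehicle-treated control cultures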; conditions: S. cerevisiae rad14 strain growth inhibition, stronger effect = higher value
Procedure, shortened: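 A mutant yeast strain defective in DNA damage repair is treated with compound; inhibition of its growth is scored against untreated, vehicle-exposed cultures.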

[8] = NCI Yeast Anticancer Drug Screen. Data for the sgs1 mgt1 strain (AID 161);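 note: 0% = growth of cultures given vehicle only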; conditions: S. cerevisiae sgs1 mgt1 strain, stronger effect = higher value
Procedure, shortened: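 Growth of a repair-deficient yeast mutant was monitored after compound treatment and expressed as inhibition relative to vehicle-treated cultures.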

[9] = NCI Yeast Anticancer Drug Screen. Data for the CLN2oe strain (AID 163);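 note: 0% = growth of vehicle-only control cultures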; conditions: S. cerevisiae CLN2oe strain, stronger effect = higher value
Procedure, shortened: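 Compound-treated yeast; growth vs vehicle ctrl = % inhibition. Genetically altered strain (cell-cycle control).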

[10] = NCI Yeast Anticancer Drug Screen. Data for the cln2 rad14 strain (AID 165);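 note: 0% = growth equal to vehicle treated cultures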; conditions: S. cerevisiae cln2 rad14 strain, stronger effect = higher value
Procedure, shortened: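 Growth inhibition, relative to vehicle-treated controls, is the read-out. The test organism is a yeast strain with defined genetic alterations, cln2 rad14.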

[11] = NCI Yeast Anticancer Drug Screen. Data for the bub3 strain (AID 167); conditions: S. cerevisiae bub3 mutant strain, stronger effect = higher value
Procedure, shortened: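 Steps: expose the mutant yeast strain to compound; grow alongside vehicle-treated cultures; measure growth; express inhibition against the vehicle cultures.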

[12] = NCI Yeast Anticancer Drug Screen. Data for the wt2 strain (AID 169);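 note: 0% = growth of vehicle-treated yeast cultures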; conditions: S. cerevisiae wt2 strain growth inhibition, stronger effect = higher value
Procedure, shortened: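 Compound exposure of yeast; growth compared with vehicle controls; inhibition reported.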

[13] = NCI Yeast Anticancer Drug Screen. Data for the mlh1 strain (AID 171);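 note: 0% = growth of vehicle-treated control cultures of the same strain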; conditions: S. cerevisiae mlh1 strain growth inhibition, stronger effect = higher value
Procedure, shortened: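 Compounds are applied to a genetically altered yeast strain, and its growth is compared with that of vehicle-treated cultures to give percent inhibition.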

[14] = NCI Yeast Anticancer Drug Screen. Data for the sgs1 strain (AID 173);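 note: 0% = growth of vehicle-only control cultures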; conditions: S. cerevisiae sgs1 mutant, stronger effect = higher value
Procedure, shortened: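 Compounds applied to genetically altered yeast; growth compared with vehicle-treated cultures to give % inhibition.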

[15] = NCI Yeast Anticancer Drug Screen. Data for the mlh1 rad18 strain (AID 175); conditions: S. cerevisiae mlh1 rad18 strain growth inhibition, stronger effect = higher value
Procedure, shortened: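 Cells of a genetically altered yeast strain, deficient in DNA damage repair, were treated with compound. Their growth was then compared with that of vehicle-treated cultures to give inhibition.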

[16] = at 5.0 µM (retest, dose inferred, filed as 0.5)
[17] = at 50.0 µM (retest, dose inferred, filed as 5.0)

Measured: growth inhibition

O=C(CC(=O)n1nc(-c2ccccc2)c(N=Nc2ccccc2C(=O)O)c1-c1ccccc1)Nc1ccc(Cl)cc1
inactive: [1]; at 1.2 µM -2% | [1]; at 3.7 µM -1% | [1]; at 11.0 µM -1% | [1]; at 33.0 µM -2% | [1]; at 100.0 µM 8% | [2]; at 1.2 µM -1% | [2]; at 3.7 µM -4% | [2]; at 11.0 µM -3% | [2]; at 33.0 µM -4% | [2]; at 100.0 µM -4% | [3]; at 1.2 µM 2% | [3]; at 3.7 µM 6% | [3]; at 11.0 µM 15% | [3]; at 33.0 µM 23% | [3]; at 100.0 µM 37% | [4]; at 1.2 µM -2% | [4]; at 3.7 µM -3% | [4]; at 11.0 µM -5% | [4]; at 33.0 µM -6% | [4]; at 100.0 µM 7% | [5]; at 1.2 µM -2% | [5]; at 3.7 µM 1% | [5]; [16] 7% | [5]; at 11.0 µM 1% | [5]; at 33.0 µM 2% | [5]; [17] 16% | [5]; at 50.0 µM 49% | [5]; at 100.0 µM 14% | [6]; at 1.2 µM -2% | [6]; at 3.7 µM -1% | [6]; [16] 3% | [6]; at 11.0 µM -2% | [6]; at 33.0 µM -3% | [6]; [17] 4% | [6]; at 50.0 µM 36.2% | [6]; at 100.0 µM 2% | [7]; at 1.2 µM -1% | [7]; at 3.7 µM 2% | [7]; at 11.0 µM 3% | [7]; at 33.0 µM 3% | [7]; at 100.0 µM 29% | [8]; [16] -5% | [8]; [17] 20% | [8]; at 50.0 µM 41.7% | [9]; at 1.2 µM -4% | [9]; at 3.7 µM -3% | [9]; at 11.0 µM -7% | [9]; at 33.0 µM -10% | [9]; at 100.0 µM -15% | [10]; [16] 2% | [10]; [17] 24% | [10]; at 50.0 µM 9.4% | [11]; at 1.2 µM 8% | [11]; at 3.7 µM 15% | [11]; [16] 6% | [11]; at 11.0 µM 28% | [11]; at 33.0 µM 46% | [12]; at 1.2 µM -3% | [12]; at 3.7 µM -3% | [12]; at 11.0 µM -3% | [12]; at 33.0 µM -6% | [12]; at 100.0 µM 4% | [13]; at 1.2 µM -2% | [13]; at 3.7 µM -3% | [13]; at 11.0 µM -3% | [13]; at 33.0 µM -6% | [13]; at 100.0 µM 6% | [14]; at 1.2 µM -2% | [14]; at 3.7 µM -1% | [14]; at 11.0 µM 1% | [14]; at 33.0 µM 0% | [14]; at 100.0 µM 21% | [15]; [16] -11% | [15]; [17] 43% | [15]; at 50.0 µM 36%
active: [11]; [17] 71% | [11]; at 50.0 µM 88.7% | [11]; at 100.0 µM 72%

O=C1c2ccccc2C(=O)c2cc(CBr)ccc21
active: [1]; at 33.0 µM 79% | [1]; at 100.0 µM 91% | [3]; at 11.0 µM 73% | [3]; at 33.0 µM 94% | [3]; at 100.0 µM 95% | [5]; at 33.0 µM 82% | [5]; [17] 90% | [5]; at 50.0 µM 99.2% | [5]; at 100.0 µM 92% | [6]; [17] 77% | [6]; at 50.0 µM 90% | [6]; at 100.0 µM 71% | [7]; at 100.0 µM 89% | [8]; [17] 89% | [8]; at 50.0 µM 99.2% | [10]; [17] 76% | [11]; [17] 79% | [11]; at 50.0 µM 86.2% | [13]; at 100.0 µM 85% | [14]; at 33.0 µM 74% | [14]; at 100.0 µM 94% | [15]; [17] 92% | [15]; at 50.0 µM 96%
inactive: [1]; at 1.2 µM 5% | [1]; at 3.7 µM 16% | [1]; at 11.0 µM 21% | [2]; at 1.2 µM 0% | [2]; at 3.7 µM 0% | [2]; at 11.0 µM -1% | [2]; at 33.0 µM 18% | [2]; at 100.0 µM 53% | [3]; at 1.2 µM 27% | [3]; at 3.7 µM 56% | [4]; at 1.2 µM 0% | [4]; at 3.7 µM 2% | [4]; at 11.0 µM 4% | [4]; at 33.0 µM 21% | [4]; at 100.0 µM 68% | [5]; at 1.2 µM 2% | [5]; at 3.7 µM 14% | [5]; [16] 48% | [5]; at 11.0 µM 29% | [6]; at 1.2 µM 1% | [6]; at 3.7 µM 2% | [6]; [16] 32% | [6]; at 11.0 µM 5% | [6]; at 33.0 µM 32% | [7]; at 1.2 µM -2% | [7]; at 3.7 µM 6% | [7]; at 11.0 µM 12% | [7]; at 33.0 µM 53% | [8]; [16] 54% | [9]; at 1.2 µM 1% | [9]; at 3.7 µM 5% | [9]; at 11.0 µM 8% | [9]; at 33.0 µM 28% | [9]; at 100.0 µM 61% | [10]; [16] 33% | [10]; at 50.0 µM 57.5% | [11]; at 1.2 µM 1% | [11]; at 3.7 µM 0% | [11]; [16] 30% | [11]; at 11.0 µM 1% | [11]; at 33.0 µM 26% | [11]; at 100.0 µM 54% | [12]; at 1.2 µM 9% | [12]; at 3.7 µM 3% | [12]; at 11.0 µM 13% | [12]; at 33.0 µM 18% | [12]; at 100.0 µM 69% | [13]; at 1.2 µM 2% | [13]; at 3.7 µM 9% | [13]; at 11.0 µM 17% | [13]; at 33.0 µM 40% | [14]; at 1.2 µM -2% | [14]; at 3.7 µM -14% | [14]; at 11.0 µM 23% | [15]; [16] 63%
